# Measurements as given in PubChem BioAssay (NCI).
# About 79,000 compounds went through this panel and 15% of them were active in at least one assay; those are over-represented in the sample as a whole. Values without a mark were called inactive. The source made the active and inactive calls. Cut-off read from the data, not from the text of the source: active = growth inhibition above about 70%; inactive = the rest.
# Experiment: NCI Yeast Anticancer Drug Screen. Data for the sgs1 strain (AID 173);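 note: 0% = growth of vehicle-only control cultures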
# Settings: S. cerevisiae sgs1 mutant, stronger effect = higher value
# Description: Growth inhibition of yeast strains with defined genetic alterations is measured as a screen for potential anti-cancer activity. Selected strains with alterations in DNA damage repair or cell cycle control were exposed to compounds and growth inhibition was measured relative to vehicle treated controls. The strain used in this assay is sgs1
SMILES,growth inhibition (at 1.2 µM),growth inhibition (at 3.7 µM),growth inhibition (at 11.0 µM),growth inhibition (at 33.0 µM),growth inhibition (at 100.0 µM)
CCCCCCCCCCCCCCCCCCN(C)C(COC)COP(=O)([O-])OCC[N+](C)(C)C (stereo not given),-64%,-64%,97% (active),98% (active),98% (active)
CC1(C)CC(=O)C(/C=N/c2nc(-c3ccc(Br)cc3)cs2)=C(O)C1,10%,15%,49%,97% (active),98% (active)
c1cc(-c2sc(-c3ccncc3)c(-c3ccncc3)c2-c2ccncc2)ccn1,3%,7%,15%,42%,77% (active)
C=CCNC1=C2C[C@@H](C)C[C@H](OC)[C@H](O)[C@@H](C)/C=C(\C)[C@H](OC(N)=O)[C@@H](OC)/C=C\C=C(/C)C(=O)NC(=CC1=O)C2=O,-34%,-10%,56%,94% (active),96% (active)
COC(=O)C1CCCCC1C(=O)Nc1ccccc1 (stereo not given),-2%,-2%,0%,0%,1%
O=c1cccccc1[O-].O=c1cccccc1[O-].O=c1cccccc1[O-].[Eu+3],2%,1%,26%,98% (active),98% (active)
Cc1ccc([N+](=O)[O-])c2c(NCCC[N+](C)(C)[O-])c3ccccc3nc12,-7%,6%,31%,66%,81% (active)
O=C(Nn1c(-c2ccccc2)nc2ccccc2c1=O)c1ccc(CS)cc1,15%,8%,21%,65%,98% (active)
